From PubChem BioAssay
Shown are actives, neighbours in structure and some others; about 28% of the full set was active somewhere.
CYP2C9 activ = CYP2C9 (human) activation | P11712 | recombinant CYP2C9, luciferin-H conversion, luminescence; stronger effect = higher value; factor 1 = untreated enzyme, 0 = blocked | activation factor at 5 µM | actives 1.4% (n = 96,000);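 active = activation factor of 2 or more for CYP2C9 at a 5 µM dose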;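 also: 0 = sulfaphenazole-blocked wells and 1 = vehicle-only wells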
Target sequence (P11712 whole entry, looked up): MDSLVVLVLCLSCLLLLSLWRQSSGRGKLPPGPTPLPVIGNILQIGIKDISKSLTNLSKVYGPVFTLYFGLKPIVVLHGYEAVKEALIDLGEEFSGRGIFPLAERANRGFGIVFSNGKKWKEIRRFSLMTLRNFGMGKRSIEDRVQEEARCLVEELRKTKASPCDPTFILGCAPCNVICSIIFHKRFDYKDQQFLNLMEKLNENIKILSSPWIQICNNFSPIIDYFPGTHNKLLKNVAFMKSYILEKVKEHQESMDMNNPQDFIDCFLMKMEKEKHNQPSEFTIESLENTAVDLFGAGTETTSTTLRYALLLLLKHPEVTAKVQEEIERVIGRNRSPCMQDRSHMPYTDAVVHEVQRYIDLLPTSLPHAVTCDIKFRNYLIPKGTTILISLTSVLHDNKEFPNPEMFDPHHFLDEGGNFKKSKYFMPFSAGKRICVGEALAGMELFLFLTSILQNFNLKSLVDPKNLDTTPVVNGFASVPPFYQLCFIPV
CYP2C9 inhib = blocks human cytochrome P450 2C9 | CYP2C9 Supersomes, luciferin-H conversion, luminescence | inhibition, % at 5 µM | actives 20% (n = 96,000) | AID 777;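 active = blocking of liver enzyme CYP2C9 beyond about 50% at 5 µM, limit read from the data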
CYP2C19 activ = increases human CYP2C19 enzyme activity | P33261 | recombinant CYP2C19, luciferin-H EGE luminescence; stronger effect = higher value; 0 = fully inhibited enzyme, 1 = untreated enzyme | activation factor at 5 µM | 96,000 tested, under 10 active | AID 1025;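 active = activation factor of at least 2 at 5 µM in the primary screen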;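 also: 0 = wells with 2.5 mM tranylcypromine and 1 = vehicle-only wells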
Pyk2 oligo antag = blocks oligomerization of human Pyk2 in cells; Q14289; Q293 cells, Pyk2 FERM NanoBiT luminescence; stronger effect = lower value; z-score (the deposit names both 25 µM and 10 µM); actives 0.83% (n = 99,000); AID 1347419;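 active = Z-score of -3 or lower, scaled per plate to the spread of control and sample wells; inactive = z-score above -3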;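 also: negative z-score means lost luminescence so less FERM oligomerization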
CYP2C19 inhib = human CYP2C19 inhibition | P33261 | CYP2C19 Supersomes, luciferin-H EGE luminescence, 30 min | inhibition, % at 5 µM | actives 21% (n = 96,000);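 active = CYP2C19 inhibition above a set limit at 5 µM in the primary screen, cut at about 50% in these data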;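 also: plate controls were negative control wells for no effect and 2.5 mM tranylcypromine positive control for full effect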
Numbers without * were called inactive; . = no result given.

SMILES	CYP2C9 activ	CYP2C9 inhib	CYP2C19 activ	Pyk2 oligo antag	CYP2C19 inhib
CCc1ccc(NC(=O)CSc2nnc(-c3ccccn3)n2C)cc1	0.3	72*	0.3	0.23	67*
COc1cccc(C2=NOC(C(=O)Nc3cccc(C(C)=O)c3)C2)c1OC (stereo not drawn)	1.8	-80	0.4	1.1	58*
CCOc1ccc(C2=NNC(c3cccs3)=Nc3ccc(OCC)cc32)cc1	0.5	53*	0.9	.	6
CCCn1c(-c2cccs2)nc2ccccc21	1	3	0.7	-0.49	30
COc1ccc(NC(=O)NC(C)c2ccncc2)cc1OC (stereo not drawn)	0.4	60*	0.8	0.59	21
CCOc1ccc(N(CC(=O)NC(C)(C)C)S(=O)(=O)c2c(C)noc2C)cc1	0.6	42	0.5	.	50*
COc1cccc(OC)c1OCCCCCc1c(C)n[nH]c1C	0.7	32	0.1	-0.8	86*
CCn1nc(C)cc1-c1n[nH]c(=S)n1N	0.9	6	1.1	-0.34	-15
Cc1[nH]c2ccccc2c(=O)c1SC(F)(F)C(F)C(F)(F)F (stereo not drawn)	0.8	22	0.4	-1.7	58*
Cc1cc(NC(=O)CSc2nc3c(c(=O)n2CCc2ccccc2)SC(C)C3)no1 (stereo not drawn)	0.9	5	1.1	.	-15
CCOC(=O)c1[nH]c2c(c1C)C(=O)CC(c1ccc(F)cc1)C2 (stereo not drawn)	0.1	88*	0.9	.	15
Cc1cccc(S(=O)(=O)Nc2cccc(-c3cn4ccsc4n3)c2)c1	0.1	91*	0.2	-2.1	80*
CC(=O)N1c2c(cc(Br)cc2S(=O)(=O)N2CCOCC2)CC1C (stereo not drawn)	1.5	-54	0.9	-0.45	11
Cc1cc(-c2nnc3sc(C4CCCCC4)nn23)n[nH]1	1	2	0.3	1.8	73*
O=C(c1cnn2c(C(F)F)cc(C3CC3)nc12)N1CCc2ccccc2C1	1.7	-71	0.3	0.14	74*
Cc1ccc(N2CCN(C(=S)c3ccc(N(C)C)cc3)CC2)cc1	0.2	77*	0.2	0.54	83*
CC(=O)OC1COC(n2ccc3cc([N+](=O)[O-])ccc32)C(OC(C)=O)C1OC(C)=O (stereo not drawn)	.	.	.	-0.06	.
O=C(CSc1nc2ccccc2c(=O)n1Cc1ccco1)c1ccc(F)cc1	0.5	52*	0.9	-0.54	8
O=C(CSc1nnc(-c2ccco2)n1Cc1ccco1)N1CCOCC1	1	1	1	0.15	1
CC(=O)OCCCN1C(=O)c2ccc(Br)cc2C1=O	1	-2	0.4	-0.06	57*
CCCc1cc(=O)n2[nH]c(-c3ccco3)nc2n1	0.7	27	0.9	-0.34	8
CCn1c(=O)cc(SCC(=O)N2CCC(C)CC2)c2ccccc21	2.7*	-170	0.6	-0.4	38
COCC(C)NS(=O)(=O)c1ccc(C)cc1 (stereo not drawn)	1.1	-8	0.8	0.64	17
O=C(c1ccco1)N1CCN(C(=O)C2CCCc3c2[nH]c2ccc(Cl)cc32)CC1 (stereo not drawn)	0.6	39	0.6	0.46	45
CCN(CC)S(=O)(=O)c1ccc(-c2nnc(SCC(=O)N3CCOCC3)o2)cc1	0.7	32	0.8	-0.82	21
SMILES	CYP2C9 activ	CYP2C9 inhib	CYP2C19 activ	Pyk2 oligo antag	CYP2C19 inhib
CCN(CC)C(C)C(=O)NCC1(c2ccccc2)CCOCC1 (stereo not drawn)	.	.	.	1.2	.
CC(=O)c1cc(C)ccc1OC(=O)CCN1C(=O)C2C3c4ccccc4C(c4ccccc43)C2C1=O (stereo not drawn)	0.9	6	0.8	-0.14	23
Cc1nn(CC(O)Cn2cnc3c2c(=O)n(C)c(=O)n3C)c(C)c1Br (stereo not drawn)	1	2	1	0.47	3
CCn1c(CSc2nc3ccccc3s2)nnc1SCC(=O)c1ccc(O)cc1O	1.1	-10	1.1	0.02	-14
COc1ccc(S(=O)(=O)N2CCN(CC(=O)Nc3ccc(C)c(F)c3)CC2)cc1	1.2	-18	0.2	0.29	82*
COc1cccc(-c2nnc(SCc3nc4ccccc4s3)n2C)c1	0.7	29	0.2	0	81*
Cc1ccc(C(=O)NCc2ccc3c(c2)OCO3)cc1S(=O)(=O)N1CCOCC1	0.2	76*	0.3	-0.14	66*
O=C(O)CCCCCNC(=O)c1ccccc1	1.1	-14	1	-0.04	-2
Cc1onc(-c2ccccc2)c1C(=O)Nc1nnc(COc2ccc(Cl)cc2)s1	0	98*	0.5	-2.9	54*
CCC(=O)Nc1ccccc1C(=O)OCC(=O)c1cccc2ccccc12	0.3	73*	0.9	-1.9	11
O=C(CN1CCC(C(=O)c2ccc(F)cc2)CC1)Nc1ccc(F)cc1	.	.	.	1.3	.
CC1CCN(C(=O)Cn2cc3c(n2)CCCC3)CC1	0.9	15	0.4	.	55*
CCOC(=O)Cn1cc(C(=O)c2cccs2)c2ccccc21	0.1	94*	0	-0.49	97*
COc1ccc(C(=O)NCc2nnc(SCC(=O)Nc3cccc(C(F)(F)F)c3)o2)cc1OC	1.2	-18	0.5	-0.74	54*
CCCN1CCN(CCCNC(=O)CCNC(=O)Cn2ccc3ccccc3c2=O)CC1	1.1	-10	1.2	0.43	-17
CC(=O)c1ccc(OCCCC(=O)N2CCN(S(=O)(=O)c3cccs3)CC2)cc1	0.6	42	0.9	0.46	15
CCOC(=O)N1CCC(NC(=O)c2cc(C(=O)Nc3ccc(OC)c(OC)c3)ccc2CO)CC1	0.4	64*	0.8	1.7	20
CCOC(=O)c1c(-c2ccccc2)csc1NC(=O)CSc1nnnn1C	0.2	80*	0.6	-2.7	45
COc1ccc(S(=O)(=O)NCCSc2ccc(C)cc2)cc1OC	1.2	-25	0.2	0.45	82*
COc1nc(N2CCOCC2)nc(-n2cccc2)n1	0.9	11	1	0.61	-2
CCN(c1cccc(C(F)(F)F)c1)S(=O)(=O)c1ccc2c(c1)CCN2C(=O)C1CC1	0.7	31	0.5	-2.7	49
O=C(O)COc1ccccc1C1C2C(=O)N(c3ccc(F)cc3)C(=O)C2ON1c1ccccc1 (stereo not drawn)	0.5	54*	0.6	0.62	38
Cc1cc(NC(=O)CCC(=O)N(CC(=O)NCC2CCCO2)c2ccc3c(c2)OCCO3)no1 (stereo not drawn)	.	.	.	0.61	.
Clc1ccc(-c2nnc3sc(-c4ccc(Br)o4)nn23)cc1	0.8	15	0.7	0.85	33
FC(F)(F)c1cccc(OCCN2CCN(Cc3ccccc3)CC2)c1	.	.	.	1.6	.
SMILES	CYP2C9 activ	CYP2C9 inhib	CYP2C19 activ	Pyk2 oligo antag	CYP2C19 inhib
COc1ccc(N(C(=O)c2ccc(F)cc2)C2=CC3CCC(C2)N3C)cc1 (stereo not drawn)	0.9	12	1.4	-0.66	-35
Cc1nn(CC(=O)Nc2ccc(Cl)cn2)c(C)c1[N+](=O)[O-]	1.1	-6	0.5	-0.13	48
Cc1nnc(NC(=O)C2COc3ccccc3O2)s1 (stereo not drawn)	0.1	86*	0.5	1.2	45
Cc1noc(C)c1CSc1nc2sc(C)c(C)c2c(=O)n1-c1ccccc1	0.5	50*	1	-0.66	-3
Cc1ccc(CN(c2ccc(C(=O)N3CCc4ccccc4C3)cc2)S(C)(=O)=O)cc1	0.2	84*	0.5	-1.3	49
COc1ccc(CCNc2c(N)n(Cc3ccccc3)c(=O)[nH]c2=O)cc1OC	0.6	43	0.8	-0.18	22
CCOC(=O)C1=C(C)N(Cc2ccccc2)C(=O)NC1c1ccc(OC)cc1 (stereo not drawn)	.	.	.	-2.8	.
